Measurements published in the supplement of paper PMC8975748.
Where a name gives a salt, the structure may show the parent alone. ± gives the standard deviation of the averaged measurements.

Legend:
[1] = tested on: Saccharomyces cerevisiae BY4741 SeMeCo community; experiment: mean cell size (pixel area) (pixels); higher = larger cells; details: 10 µM; 24 h; SM minimal medium
In short: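 Mean cell pixel area per well was determined by automated confocal microscopy with Harmony analysis of paraformaldehyde-fixed cells. The cells, a Saccharomyces cerevisiae BY4741 community of four plasmids that each complement one auxotrophy and carry a fluorescent marker, were incubated for 24 h with drug at a final 10 µM in SM medium in 384-well plates. Numbers are averaged over 3 replicates. Same SeMeCo high-content imaging drug screen: Selleck FDA-approved drugs at 10 µM, 24 h in SM medium, 384-well plates, 3 replicates.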

[2] = tested on: Saccharomyces cerevisiae BY4741 SeMeCo community; experiment: z-score of prototroph abundance vs DMSO median; higher = larger share of this subpopulation than in DMSO controls; details: 10 µM; 24 h; SM minimal medium; subpopulation (auxotrophy): Prototroph
In short: (§1)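 Scoring was based on each subpopulation's abundance, expressed as a z-score against the vehicle-well median. A Saccharomyces cerevisiae BY4741 community with four plasmids, each restoring one auxotrophy and encoding a distinct fluorescent protein, was pre-grown overnight to OD600 1.0, diluted to 0.3, and added at 70 µl to 384-well plates acoustically predosed with library drugs (10 µM final). It then grew 24 h in minimal SM medium before paraformaldehyde fixation and automated confocal microscopy, with single-auxotroph fluorescent strains setting thresholds and autofluorescence correction.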

[3] = tested on: Saccharomyces cerevisiae BY4741 SeMeCo community; experiment: z-score of subpopulation abundance vs DMSO median, subpopulation auxotrophic for M; higher = larger share of this subpopulation than in DMSO controls; details: 10 µM; 24 h; SM minimal medium; subpopulation (auxotrophy): M
In short: as §1

[4] = tested on: Saccharomyces cerevisiae BY4741 SeMeCo community; experiment: z-score of subpopulation abundance vs DMSO median, subpopulation auxotrophic for L; higher = larger share of this subpopulation than in DMSO controls; details: 10 µM; 24 h; SM minimal medium; subpopulation (auxotrophy): L
In short: as §1

[5] = tested on: Saccharomyces cerevisiae BY4741 SeMeCo community; experiment: z-score of subpopulation abundance vs DMSO median, subpopulation auxotrophic for U; higher = larger share of this subpopulation than in DMSO controls; details: 10 µM; 24 h; SM minimal medium; subpopulation (auxotrophy): U
In short: as §1

[6] = tested on: Saccharomyces cerevisiae BY4741 SeMeCo community; experiment: z-score of subpopulation abundance vs DMSO median, subpopulation auxotrophic for H; higher = larger share of this subpopulation than in DMSO controls; details: 10 µM; 24 h; SM minimal medium; subpopulation (auxotrophy): H
In short: as §1

[7] = tested on: Saccharomyces cerevisiae BY4741 SeMeCo community; experiment: z-score of subpopulation abundance vs DMSO median, subpopulation auxotrophic for LU; higher = larger share of this subpopulation than in DMSO controls; details: 10 µM; 24 h; SM minimal medium; subpopulation (auxotrophy): LU
In short: as §1

[8] = tested on: Saccharomyces cerevisiae BY4741 SeMeCo community; experiment: z-score of subpopulation abundance vs DMSO median, subpopulation auxotrophic for HM; higher = larger share of this subpopulation than in DMSO controls; details: 10 µM; 24 h; SM minimal medium; subpopulation (auxotrophy): HM
In short: as §1

[9] = tested on: Saccharomyces cerevisiae BY4741 SeMeCo community; experiment: z-score of subpopulation abundance vs DMSO median, subpopulation auxotrophic for HU; higher = larger share of this subpopulation than in DMSO controls; details: 10 µM; 24 h; SM minimal medium; subpopulation (auxotrophy): HU
In short: as §1

[10] = tested on: Saccharomyces cerevisiae BY4741 SeMeCo community; experiment: z-score of subpopulation abundance vs DMSO median, subpopulation auxotrophic for UM; higher = larger share of this subpopulation than in DMSO controls; details: 10 µM; 24 h; SM minimal medium; subpopulation (auxotrophy): UM
In short: as §1

[11] = tested on: Saccharomyces cerevisiae BY4741 SeMeCo community; experiment: z-score of subpopulation abundance vs DMSO median, subpopulation auxotrophic for HL; higher = larger share of this subpopulation than in DMSO controls; details: 10 µM; 24 h; SM minimal medium; subpopulation (auxotrophy): HL
In short: as §1

[12] = tested on: Saccharomyces cerevisiae BY4741 SeMeCo community; experiment: z-score of subpopulation abundance vs DMSO median, subpopulation auxotrophic for HLU; higher = larger share of this subpopulation than in DMSO controls; details: 10 µM; 24 h; SM minimal medium; subpopulation (auxotrophy): HLU
In short: as §1

[13] = tested on: Saccharomyces cerevisiae BY4741 SeMeCo community; experiment: z-score of subpopulation abundance vs DMSO median, subpopulation auxotrophic for HLM; higher = larger share of this subpopulation than in DMSO controls; details: 10 µM; 24 h; SM minimal medium; subpopulation (auxotrophy): HLM
In short: as §1

[14] = tested on: Saccharomyces cerevisiae BY4741 SeMeCo community; experiment: z-score of subpopulation abundance vs DMSO median, subpopulation auxotrophic for LUM; higher = larger share of this subpopulation than in DMSO controls; details: 10 µM; 24 h; SM minimal medium; subpopulation (auxotrophy): LUM
In short: as §1

[15] = tested on: Saccharomyces cerevisiae BY4741 SeMeCo community; experiment: z-score of subpopulation abundance vs DMSO median, subpopulation auxotrophic for HLUM; higher = larger share of this subpopulation than in DMSO controls; details: 10 µM; 24 h; SM minimal medium; subpopulation (auxotrophy): HLUM
In short: as §1

[16] = tested on: Saccharomyces cerevisiae BY4741 SeMeCo community; experiment: z-score of subpopulation abundance vs DMSO median, subpopulation auxotrophic for LM; higher = larger share of this subpopulation than in DMSO controls; details: 10 µM; 24 h; SM minimal medium; subpopulation (auxotrophy): LM
In short: as §1

Compound | mean cell size [1] | z-score of prototroph abundance [2] | z-score of subpopulation abundance [3] | z-score of subpopulation abundance [4] | z-score of subpopulation abundance [5] | z-score of subpopulation abundance [6] | z-score of subpopulation abundance [7] | z-score of subpopulation abundance [8] | z-score of subpopulation abundance [9] | z-score of subpopulation abundance [10] | z-score of subpopulation abundance [11] | z-score of subpopulation abundance [12] | z-score of subpopulation abundance [13] | z-score of subpopulation abundance [14] | z-score of subpopulation abundance [15] | z-score of subpopulation abundance [16]
O=C(O)Cc1ccccc1Nc1c(Cl)cccc1Cl [Diclofenac Diethylamine] | 12.66 ± 0.1 | 2.27 | -0.07 | 0.07 | -1.34 | -1.31 | -0.75 | -0.49 | -1.85 | -1.81 | -1.1 | -0.36 | -0.26 | -1.21 | 0 | 
CC(C)COCC(CN(Cc1ccccc1)c1ccccc1)N1CCCC1 (stereo not drawn) [Bepridil hydrochloride] | 12.5 ± 0.16 | -1.24 | -0.18 | 0.85 | -0.09 | 1.08 | 1.16 | 0.11 | 0.45 | 0.18 | 1.07 | 0.92 | 2.56 | 1.57 | 2.72 | -0.16
COC(=O)Nc1nc2cc(C(=O)c3ccc(F)cc3)ccc2[nH]1 [Flubendazole] | 12.19 ± 0.12 | 0.01 | -0.07 | 0.41 | -0.99 | 1.19 | -0.32 | 0.64 | 0.34 | -0.47 | 0.98 | 0.3 | -0.42 | 0.68 | -0.02 | 0.25
CC(=O)N1CCN(c2ccc(OCC3COC(Cn4ccnc4)(c4ccc(Cl)cc4Cl)O3)cc2)CC1 (stereo not drawn) [Ketoconazole] | 11.9 ± 0.21 |  | -1.31 | -0.63 | -0.47 |  | -0.4 | -1.06 |  | -0.23 | -0.6 | -0.27 | -0.67 | -0.27 |  | -0.27
CN[C@H]1C(=O)N[C@@H]2Cc3ccc(cc3)Oc3cc4cc(c3O[C@@H]3O[C@H](C(=O)O)[C@@H](O)[C@H](O)[C@H]3NC(=O)CCCCCCCCC(C)C)Oc3ccc(cc3Cl)[C@@H](O)[C@@H]3NC(=O)[C@H](NC(=O)[C@@H]4NC(=O)[C@@H](NC2=O)c2cc(cc(O)c2Cl)Oc2cc1ccc2O)c1ccc(O)c(c1)-c1c(O[C@H]2O[C@H](CO)[C@@H](O)[C@H](O)[C@@H]2O)cc(O)cc1[C@@H](C(=O)NCCCN(C)C)NC3=O [Dalbavancin] | 12.8 ± 0.072 | -0.15 | -4.48 | -0.21 | 1.53 |  | -0.56 | -1.02 | 3.63 | -0.56 | 1.2 | 2.43 | 1.32 |  | 0.69 | -1.16
CC1=CC[C@@](O)(C(C)C)CC1 [Terpinen-4-ol] | 12.39 ± 0.073 |  | -1.02 | 0.37 | 0.8 | -0.04 | 0.74 |  |  | 0.26 | -0.57 | 0.05 | 0.54 | 0.2 | 0.81 | -0.03
O=C(O)c1cn(C2CC2)c2cc(N3CCNCC3)c(F)cc2c1=O [Ciprofloxacin hydrochloride hydrate] | 12.4 ± 0.27 | -0.74 | 0.57 | -0.22 | 0.96 | -0.88 | 0.43 |  | 0.3 |  |  | 0.36 | 0.11 | 0.41 | 0.98 | -0.37
Nc1ccc2cc3ccc(N)cc3nc2c1 [Proflavine] | 12.11 ± 0.034 | 6.61 | 2.16 | -7.48 | -7.03 | 4.14 | -7.09 | 2.14 | -6.17 | -7.18 | -3.92 | -4.19 | -2.42 | -4.39 | -1.99 | -5.35
OC(CCCN1CCCCC1)(c1ccccc1)c1ccccc1 [Diphenidol HCl] | 12.4 ± 0.41 | -0.42 | 0.98 | -0.41 | 0.63 | -0.38 | 0.23 |  | 0.48 | 1.63 | -0.42 | -0.05 | -0.07 | -0.35 | -0.39 | -0.56
CC[C@H]1OC(=O)[C@H](C)[C@@H](O[C@H]2C[C@@](C)(OC)[C@@H](O)[C@H](C)O2)[C@H](C)[C@@H](O[C@@H]2O[C@H](C)C[C@H](N(C)C)[C@H]2O)[C@](C)(O)C[C@@H](C)C(=O)[C@H](C)[C@H]2OC(=O)O[C@@]21C [Erythromycin Cyclocarbonate] | 12.19 ± 0.065 |  | -0.28 | 1.01 | 0.09 | 2.08 | 0.04 | 0.9 | 0.76 | 0.58 | 1.2 | 0.3 | 0.52 | 0.8 | 0.39 | 0.55
C=CCCCCCCCCC(=O)[O-].C=CCCCCCCCCC(=O)[O-].[Zn+2] [Zinc Undecylenate] | 11.6 ± 0.15 | 2.41 | -3.83 | -1.01 | -0.17 | -1.44 | -1.37 | -2.65 | 2.38 | -2.31 | -0.05 | 3.75 | -0.76 | -0.54 | 3.48 | 
CC(=O)NC[C@H]1CN(c2ccc(N3CCOCC3)c(F)c2)C(=O)O1 [Linezolid] | 12.51 ± 0.11 | -0.12 | -0.22 | -0.63 | 1.39 |  | 0.78 |  | -0.11 | 0.29 | -0.58 | 0.07 | -0.75 | -0.15 | -0.36 | 0.19
O=C(O)c1ccccc1O [Salicylic acid] | 12.4 ± 0.14 | 0.79 | -0.07 | -0.26 | -0.01 | -0.17 | -0.68 | 0.33 | -1 | -0.89 |  | -0.57 | -1.09 | -0.79 | -0.68 | -0.74
Cc1cc(NS(=O)(=O)c2ccc(N)cc2)nc(C)n1 [sulfaisodimidine] | 12.1 ± 0.25 | -0.51 | 0.59 | 0.19 |  | -1.29 | 0.99 | 0.38 | 0.09 | 0.16 | -0.94 | 0.38 | -0.45 | 0.42 |  | 0.12
